In ChEMBL document CHEMBL4513146, “CO-ADD screening of Karazin Kharkiv National University (Ukraine) compounds”:
Results with a measured potency or affinity are listed apart.

What was measured:
Klebsiella pneumoniae = details: Concentration 32 ug.mL-1;; ASSAY_TEST Inhibition of Bacterial Growth; detection method Absorption (OD600); MEDIA CAMHB; plate type 384well; NBS; CORNING #3640; time 18 hr
Candida albicans = details: Concentration 32 ug.mL-1; ASSAY_TEST Inhibition of Fungal Growth; detection method Absorption (OD530)
Cryptococcus neoformans = details: Concentration 32 ug.mL-1; ASSAY_TEST Inhibition of Fungal Growth; detection method Resazurin; Absorption (OD600-OD570); plate type 384well; NBS; CORNING #3640

| SMILES | Inhibition (Klebsiella pneumoniae) [%] | Inhibition (Candida albicans) [%] | Inhibition (Cryptococcus neoformans) [%] |
| --- | --- | --- | --- |
| O=C(CCc1nnc2c(N3CCCCC3)nc3ccccc3n12)NCc1ccc(F)cc1 | 6.52 | 8.78 | -23.71 |
| CN(C(=O)Cn1nc2n(Cc3ccco3)c(=O)c3sccc3n2c1=O)c1ccccc1 | -0.68 | 2.07 | -9.74 |
| Cc1ccccc1Oc1nc2ccccc2n2c(=O)n(CC(=O)Nc3cccc(C(F)(F)F)c3)nc12 | 12.65 | 1.53 | -23.54 |
| COc1ccc(N(Cc2cccc(Cl)c2)S(=O)(=O)c2ccc3nncn3c2)cc1 | 12.52 | 3.54 | -3.69 |
